Assay results taken from PubChem BioAssay (NCATS).
Inconclusive results are not listed. Activity calls are given as the source filed them. The call rests on the fitted dose curve; in most records, active means well fitted curve in the direction sought with a large enough effect; inconclusive means small, poorly fitted or top-dose-only effect, or another doubt; inactive means no such curve, though single readings can be large; an effect the other way counts as inactive or inconclusive.

Key:
KB-3-1 = test: Cytotoxic Profiling of Annotated Libraries Using Quantitative High-Throughput Screening (AID 1296008); conditions: Five cell lines viability, CellTiter-Glo ATP luminescence, 48-72 h; max response: active compounds read low; further: nearly all actives have a fitted effect of over 60% in size; further: potency means the concentration at half of the fitted maximal effect; on max response: on the % scale 0 is the no-effect control and ±100 the full control effect
Procedure, shortened: (§1)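 Compounds were pin-transferred onto cells and incubated 48 or 72 hr at 37 degree Celsius, 95% humidity. CellTiter-Glo was added, plates sat 10 min at room temperature, then ATP-coupled luminescence was imaged as the viability read-out.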

NIH3T3 [1] = test: as above; conditions: Five cell lines viability, CellTiter-Glo ATP luminescence, 48-72 h; max response: active compounds read low
Procedure, shortened: as §1

HACAT = test: qHTS assay to identify novel small-molecules to repurpose for Merkel cell carcinoma treatment (AID 1296009); conditions: MCC and control cell lines, CellTiter-Glo viability, 72 h; at 44.8 µM (top of the series) unless noted; further: nearly all actives have a fitted effect of over 60% in size
Procedure, shortened: (§2)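 Viability readout: ATP luminescence (CellTiter-Glo) after 72 hr drug exposure at 37 degree celsius. Dose-response format was 8 points for NPC and 11 points for MIPE; data normalized to in-plate controls.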

HEK293T [2] = test: as above; conditions: MCC and control cell lines, CellTiter-Glo viability, 72 h; at 44.8 µM (top of the series) unless noted
Procedure, shortened: as §2

C33A = test: Primary qHTS to identify gynecologic anti-cancer compounds using libraries of approved drugs and bioactive compounds (AID 1345084); conditions: Gynecologic cancer cell panel viability, ATPlite luminescence, 48 h; series mostly up to 57.5 µM; further: nearly all actives have a fitted effect of over 55% in size; further: potency means the concentration at half of the fitted maximal effect; on activity change, negative = cytotoxicity: on the % scale 0 is the no-effect control and ±100 the full control effect
Procedure, shortened: (§3)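 Cells, 1,000 per well, plated 16 h, then exposed 48 h at 37 C to compounds. Viability by ATPlite luminescence after 15 min at room temperature.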

CAOV3 = test: as above; conditions: Gynecologic cancer cell panel viability, ATPlite luminescence, 48 h; series mostly up to 57.5 µM
Procedure, shortened: as §3

CASKI = test: as above; conditions: Gynecologic cancer cell panel viability, ATPlite luminescence, 48 h; series mostly up to 57.5 µM
Procedure, shortened: as §3

Es-2 = test: as above; conditions: Gynecologic cancer cell panel viability, ATPlite luminescence, 48 h; series mostly up to 57.5 µM
Procedure, shortened: as §3

HeLa = test: as above; conditions: Gynecologic cancer cell panel viability, ATPlite luminescence, 48 h; series mostly up to 57.5 µM
Procedure, shortened: as §3

Hek293T [3] = test: as above; conditions: Gynecologic cancer cell panel viability, ATPlite luminescence, 48 h, control line for the selectivity index; series mostly up to 57.5 µM
Procedure, shortened: as §3

JEG-3 = test: as above; conditions: Gynecologic cancer cell panel viability, ATPlite luminescence, 48 h; series mostly up to 57.5 µM
Procedure, shortened: as §3

OV90 = test: as above; conditions: Gynecologic cancer cell panel viability, ATPlite luminescence, 48 h; series mostly up to 57.5 µM
Procedure, shortened: as §3

NIH3T3 [4] = test: qHTS assay to identify novel small-molecules to repurpose for Merkel cell carcinoma treatment (AID 1296009); conditions: MCC and control cell lines, CellTiter-Glo viability, 72 h; at 44.8 µM (top of the series) unless noted; further: nearly all actives have a fitted effect of over 60% in size
Procedure, shortened: as §2

CRL-7250 = normal cell line; test: as above; conditions: MCC and control cell lines, CellTiter-Glo viability, 72 h; at 44.8 µM (top of the series) unless noted
Procedure, shortened: as §2

CCCCCCn1c(=O)c(C(=O)Nc2ccc(C(=O)OCCC)cc2)c(O)c2ccccc21
inactive: outcome (KB-3-1) | max response (NIH3T3 [1]) 4.2% | outcome (HACAT) inactive [at 9.27 µM] | outcome (HEK293T [2]) inactive [at 9.27 µM] | activity change, negative = cytotoxicity (C33A) -0.0211% [at 11.6 µM] | activity change, negative = cytotoxicity (CAOV3) 20.9% [at 11.6 µM] | activity change, negative = cytotoxicity (CASKI) 4.2% [at 11.6 µM] | activity change, negative = cytotoxicity (Es-2) 9.25% [at 11.6 µM] | activity change, negative = cytotoxicity (HeLa) 18.5% [at 11.6 µM] | activity change, negative = cytotoxicity (Hek293T [3]) 10.5% [at 11.6 µM] | activity change, negative = cytotoxicity (JEG-3) -0.73% [at 11.6 µM] | activity change, negative = cytotoxicity (OV90) 9.17% [at 11.6 µM]

CN1C(=O)c2ccccc2NC(=O)C1Cc1ccccc1 (stereo not given)
inactive: max response (KB-3-1) 3.82% | max response (NIH3T3 [1]) -1.81% | outcome (HEK293T [2]) | Potency (C33A) | Potency (CASKI) | Potency (Es-2) | Potency (HeLa) | Potency (Hek293T [3]) | Potency (JEG-3) | Potency (OV90)

CCCCCOc1cc2c(cc1-c1cc(/C=C/C(=O)O)ccc1O)C(C)(C)CCC2(C)C
inactive: outcome (KB-3-1) | max response (NIH3T3 [1]) -4.13% | outcome (HACAT) | outcome (HEK293T [2]) | Potency (C33A) | Potency (CASKI) | Potency (Es-2) | Potency (HeLa) | Potency (Hek293T [3]) | Potency (JEG-3) | Potency (OV90)

CN(C)CCc1c[nH]c2ccc(CN3CCN(C)S3(=O)=O)cc12
inactive: max response (KB-3-1) -6.8% | outcome (NIH3T3 [1]) | outcome (HACAT) | Potency (C33A) | Potency (CAOV3) | Potency (CASKI) | Potency (Es-2) | Potency (HeLa) | Potency (Hek293T [3]) | Potency (JEG-3) | Potency (OV90)

C[C@@](O)(COc1ccc(C#N)cc1)C(=O)Nc1ccc(C#N)c(C(F)(F)F)c1
inactive: max response (KB-3-1) 2.83% | outcome (NIH3T3 [1]) | outcome (HACAT) | outcome (NIH3T3 [4]) | Potency (C33A) | Potency (CASKI) | Potency (Es-2) | Potency (HeLa) | Potency (Hek293T [3]) | Potency (JEG-3) | Potency (OV90)

COC1=CC(=O)O[C@@H](/C=C/c2ccccc2)C1
inactive: outcome (KB-3-1) | outcome (NIH3T3 [1]) | outcome (HACAT) | Potency (C33A) | Potency (CASKI) | Potency (Es-2) | Potency (HeLa) | Potency (Hek293T [3]) | Potency (JEG-3)

CC(=O)O[C@H]1C[C@@H](OC(C)=O)C(C)(C)C2C[C@@H](O)[C@]3(C)C(CC[C@@]4(C)[C@H](C5=CC(=O)OC5O)C[C@H]5O[C@]543)[C@]21C (stereo not given in full)
inactive: max response (KB-3-1) 6.85% | outcome (NIH3T3 [1]) | outcome (HEK293T [2]) inactive [at 17.4 µM] | outcome (NIH3T3 [4]) inactive [at 17.4 µM] | Potency (C33A) | Potency (CAOV3) | Potency (CASKI) | Potency (Es-2) | Potency (HeLa) | Potency (Hek293T [3]) | Potency (JEG-3) | Potency (OV90)

CN1[C@H]2C[C@H](OC(=O)[C@H](CO)c3ccccc3)C[C@@H]1[C@@H](O)C2
inactive: max response (KB-3-1) 1.1% | outcome (NIH3T3 [1]) | outcome (HACAT) | outcome (HEK293T [2]) | outcome (NIH3T3 [4]) | Potency (C33A) | Potency (CAOV3) | Potency (CASKI) | Potency (Es-2) | Potency (HeLa) | Potency (Hek293T [3]) | Potency (JEG-3) | Potency (OV90)

C=C(C)[C@H]1O[C@H]2CC[C@@]3(C)[C@@](O)(CC[C@H]4[C@@H]5OC(C)(C)[C@H]6C[C@@H]7C(=C)Cc8c(Cl)cc9[nH]c(c5c9c8[C@@]76O)[C@@]43C)[C@]23O[C@@H]3[C@H]1O
inactive: outcome (KB-3-1) | max response (NIH3T3 [1]) -2.87% | outcome (HEK293T [2]) inactive [at 17.4 µM] | Potency (C33A) | Potency (CAOV3) | Potency (CASKI) | Potency (Es-2) | Potency (HeLa) | Potency (Hek293T [3]) | Potency (JEG-3) | Potency (OV90)

CCN1C[C@]2(OC(=O)c3ccccc3NC(C)=O)CC[C@H](OC)[C@@]34[C@@H]2C[C@@H]([C@@H]13)[C@@]1(O)C[C@H](OC)[C@H]2C[C@@H]4[C@]1(O)[C@H]2OC
inactive: max response (KB-3-1) 6.81% | outcome (NIH3T3 [1]) | outcome (HACAT) | Potency (C33A) | Potency (CASKI) | Potency (Es-2) | Potency (HeLa) | Potency (Hek293T [3]) | Potency (JEG-3) | Potency (OV90)

CCC(C)(C#N)O[C@@H]1O[C@H](CO)[C@@H](O)[C@H](O)[C@H]1O (stereo not given in full)
inactive: outcome (KB-3-1) | outcome (NIH3T3 [1]) | outcome (HACAT) | outcome (HEK293T [2]) | outcome (NIH3T3 [4]) | Potency (C33A) | Potency (CAOV3) | Potency (CASKI) | Potency (Es-2) | Potency (HeLa) | Potency (Hek293T [3]) | Potency (JEG-3) | Potency (OV90)

COC1C(O)C(C)OC(OC2C(CO)O[C@@H](O[C@@H]3CC4CCC5C(CC[C@]6(C)[C@@H](C7=CC(=O)OC7)CC[C@]56O)[C@@]4(C)[C@H](O)C3)C(O)C2O)C1O (stereo not given in full)
inactive: outcome (NIH3T3 [1]) | outcome (NIH3T3 [4]) inactive [at 17.4 µM]
active: Potency (KB-3-1) 862 nM | Potency (C33A) 794 nM | Potency (CAOV3) 2820 nM | Potency (CASKI) 2510 nM | Potency (Es-2) 2820 nM | Potency (HeLa) 2820 nM | Potency (Hek293T [3]) 2820 nM | Potency (OV90) 4470 nM

C[C@]12CC[C@H]3[C@@H]([C@H](O)CC4=CC(=O)CC[C@@]43C)[C@@H]1CC[C@@H]2O
inactive: max response (KB-3-1) 5.15% | outcome (NIH3T3 [1]) | outcome (CRL-7250) | outcome (NIH3T3 [4]) | Potency (C33A) | Potency (CAOV3) | Potency (CASKI) | Potency (Es-2) | Potency (HeLa) | Potency (Hek293T [3]) | Potency (JEG-3) | Potency (OV90)

Cc1c(Cl)cccc1S(=O)(=O)Nc1nc(CC(=O)N2CCN(C)CC2)cs1
inactive: outcome (KB-3-1) | outcome (NIH3T3 [1]) | outcome (HACAT) | outcome (NIH3T3 [4]) | Potency (C33A) | Potency (CASKI) | Potency (Es-2) | Potency (HeLa) | Potency (Hek293T [3]) | Potency (JEG-3) | Potency (OV90)

CN1C(=O)N(c2ccc(C#N)c(C(F)(F)F)c2)C(=O)[C@]1(CO)c1ccccc1
inactive: outcome (KB-3-1) | outcome (NIH3T3 [1]) | outcome (CRL-7250) | Potency (C33A) | Potency (CASKI) | Potency (HeLa) | Potency (Hek293T [3]) | Potency (JEG-3) | Potency (OV90)
